For 118 compounds, z-score results are on record in PubChem BioAssay AID488969 (Vanderbilt High Throughput Screening Facility, 2010).

Over roughly 110,000 compounds, “z-score” has its median near -0.1; the highest 2% begin near 2. Only a selection was taken, and the highest values are over-represented in it overall. The source made the active and inactive calls.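 The calls were made as follows: active = z-score in the third read window above 3 or below -3; inactive = the rest.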

The target in the assay is Metabotropic glutamate receptor 8 (Rattus norvegicus) (UniProt P70579). Briefly: rat mGluR8 modulators via GIRK flux, primary screen, cell-based, thallium flux, HTS (AID 488969). The note with it: HEK293 rat mGluR8, GIRK (G protein-gated inwardly rectifying potassium channel) thallium flux, FluoZin2; at 10 µM; stronger effect = higher value; submaximal glutamate (EC20) added with thallium.
Chain of Metabotropic glutamate receptor 8 (Rattus norvegicus) (P70579 whole entry, looked up): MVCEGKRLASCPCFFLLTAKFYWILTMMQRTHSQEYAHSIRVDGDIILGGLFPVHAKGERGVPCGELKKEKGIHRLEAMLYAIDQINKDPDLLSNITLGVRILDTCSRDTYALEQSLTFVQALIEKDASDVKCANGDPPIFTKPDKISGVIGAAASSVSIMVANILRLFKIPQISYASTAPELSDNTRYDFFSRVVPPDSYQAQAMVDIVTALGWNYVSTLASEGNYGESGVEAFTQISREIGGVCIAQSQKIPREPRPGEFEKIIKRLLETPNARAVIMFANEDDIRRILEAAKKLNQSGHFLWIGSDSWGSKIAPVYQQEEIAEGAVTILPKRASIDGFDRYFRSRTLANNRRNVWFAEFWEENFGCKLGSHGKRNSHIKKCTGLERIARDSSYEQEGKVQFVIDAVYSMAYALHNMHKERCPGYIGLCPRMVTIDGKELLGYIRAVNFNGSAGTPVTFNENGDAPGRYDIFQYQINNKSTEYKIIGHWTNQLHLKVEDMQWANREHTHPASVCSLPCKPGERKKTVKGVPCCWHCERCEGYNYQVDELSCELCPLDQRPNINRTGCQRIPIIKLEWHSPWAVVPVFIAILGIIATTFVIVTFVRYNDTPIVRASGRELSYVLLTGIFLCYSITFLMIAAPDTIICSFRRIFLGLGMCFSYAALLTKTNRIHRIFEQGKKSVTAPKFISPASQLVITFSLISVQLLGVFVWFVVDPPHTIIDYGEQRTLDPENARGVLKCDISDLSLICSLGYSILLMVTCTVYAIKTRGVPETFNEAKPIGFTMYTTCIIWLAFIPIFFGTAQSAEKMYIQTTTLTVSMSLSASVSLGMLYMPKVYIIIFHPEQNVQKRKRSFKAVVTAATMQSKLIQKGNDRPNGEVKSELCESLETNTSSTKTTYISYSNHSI
`O=C(CCCN1C(=O)c2ccccc2C1=O)OC1CSCC1NC(=O)c1ccccc1` (stereo not drawn) yielded a z-score of -0.17.
With `Clc1cccc(CSc2nc3ccncc3[nH]2)c1` the figure was 9.69 (active); with `O=[N+]([O-])c1ccc(NC(=S)N2CCN(c3ccc(F)cc3)CC2)cc1`, -0.0841.
With `COC(=O)c1ccc(CSc2nnc(Nc3cccc(OC)c3)s2)o1` the figure was 0.67; with `COc1ccccc1NS(=O)(=O)c1ccc(C)c(NC(=O)c2ccc(S(=O)(=O)N3CCCCCC3)cc2)c1`, -0.106.
With `CCOc1cc(C2NN=C(c3ccccc3)S2)ccc1OCc1ccccc1Cl` (stereo not drawn) the figure was 0.78; with `CCOC(=O)c1ccc(NC(=S)NC(=O)c2nn(CC)cc2Br)cc1`, 1.17.
With `CCCCOC(=O)CSc1n[nH]c(=O)[nH]c1=O`, the z-score is -0.957.
The result for `CCCN(Cc1ccc(N(C)C)cc1)CC1CC1` reads -0.858.
With `CCCOC(=O)c1ccc(NS(=O)(=O)c2cccs2)cc1` the figure was 0.0163.
Turning to `O=C(NCc1ccc2c(c1)OCO2)C1CCCN1C(=O)Nc1cccc(F)c1` (stereo not drawn), the z-score was 0.725.
The result for `O=c1oc2c(CN3CCOCC3)c(O)ccc2c2c1CCC2` reads 0.00993.
The result for `CCc1cc(-c2n[nH]c(=S)n2CC)cs1` reads -0.194; that for `CSc1ccc(/C=N/NC(=O)c2sccc2C)cc1`, -0.312; that for `COc1cccc(NC(=O)N(Cc2cc3cc(C)cc(C)c3[nH]c2=O)CC2COCCO2)c1` (stereo not drawn), -0.438.
With `Cn1c(=O)c(NC(=O)c2ccccc2)c2n(c1=S)CCCCC2` the figure was -0.181.
For the compound `CCOc1cc([C@H]2[C@@H]3CCCC[C@]3(O)CCN2CC(=O)NCc2ccco2)ccc1O`, the z-score is -0.351.
In turn, `O=C(Nc1nnc(C2CC2)o1)c1ccc(S(=O)(=O)N2CCCc3ccccc32)cc1` returned a z-score of 1.85.
With `Cc1ccccc1C(=O)NC(C(=O)Nc1nc2c(s1)CCCC2)C(C)C` (stereo not drawn) the figure was -0.323; with `O=C(NCCN1CCCC1)c1ccc2c(=O)n(CCc3ccccc3)c(=O)[nH]c2c1`, 1.17; with `CC(C)COc1ccc(Cc2cnc(N)nc2N)cc1`, 7.02 (active).
With `Cc1ccc2nc(SC(C(=O)Nc3ccc(F)cc3)c3ccccc3)[nH]c2c1` (stereo not drawn) the figure was -0.117.
The result for `C=CCn1c(COc2ccc(Cl)cc2)nnc1SCC(=O)N/N=C/c1cccc(O)c1` reads -0.279; that for `NC(=O)c1ccsc1NC(=O)CSc1nc2ccccc2c(=O)n1CCCO`, -0.109.
As for `COC(=O)c1cc(NC(=O)c2c(Cl)cnn2C)cc(C(=O)OC)c1`, the z-score was -0.191.
The result for `CC(C)COC(=O)c1nnsc1NC(=O)Nc1ccccc1` reads 0.142.
The result for `CCN(CC)c1ccc(C(=O)NC(=S)N2CCN(Cc3ccc4c(c3)OCO4)CC2)cc1` reads 10 (active); that for `O=C(c1ccc(CS(=O)(=O)c2ccc(Br)cc2)o1)N1CCN(c2ncccn2)CC1`, 3.31 (active).
In the case of `C[C@H](NC(=O)c1ccccc1Cl)C(=O)OCC(=O)N1CC2(C)CC1CC(C)(C)C2` (stereo partly drawn), the z-score is 0.00588.
The result for `COC(=O)c1cc(OC)c(OC)cc1NC(=O)Nc1ccc(OC)cc1OC` reads 3.48 (active); that for `Cc1cccc(C)c1OCC(=O)NCc1nnc(SCC(=O)NC2CCCCC2C)n1C` (stereo not drawn), -0.0497.
Compound `Cc1cc(F)ccc1NCC(=O)Nc1ccccc1Br` registered a z-score of 1.92.
With `Cc1ccc(-c2nc3ccccn3c2NC(=O)c2ccco2)cc1` the figure was 0.65; with `COc1cc(Nc2nc(SCC#N)nc3ccccc23)cc(OC)c1OC`, 2.31; with `C/C(CC(=O)Nc1ccccn1)=N\NC(=O)c1ccc2ccccc2c1`, -0.53.
The result for `O=C(NNC(=O)c1ccccc1Br)c1ccc(Cl)cc1` reads 0.075; that for `CCn1c(CSc2nc3ccccc3s2)n[nH]c1=S`, 0.155; that for `COC(=O)c1cc(=O)n(CCc2ccc(OC)c(OC)c2)c(=Nc2ccc(F)c(Cl)c2)s1`, 0.363.
In the case of `CNC(=O)N1CCN(C(=O)NC)CC1`, the z-score stood at -0.168.
With `Cc1ccc(S(=O)(=O)NCCCN(C)C)cc1` the figure was 2.95; with `COc1ccccc1-c1noc(CCC(=O)Nc2cccc(C)c2)n1`, -0.323; with `COc1ccccc1N1CCN(CC(=O)Nc2cc(F)ccc2C)CC1`, 0.0403.
The result for `CCn1c(-c2ccc(-c3ccccc3)cc2)c[nH]c1=S` reads 3.86 (active); that for `CC(C)CNC(=S)NC(=O)c1ccc(Cl)cc1Cl`, 13.8 (active).
With `Cn1nnc2cc(NC(=O)N3CCN(c4ccccn4)CC3)ccc21` the figure was 0.387.
`COC(=O)c1ccccc1NC(=O)C1CC(=O)N(c2ccccc2)C1` (stereo not drawn) displayed a z-score of -0.0106.
With `CC(C)CNC(C(=O)Nc1ccc([N+](=O)[O-])cc1Br)c1ccccc1` (stereo not drawn) the figure was -0.337; with `S=C1Nc2ccccc2Sc2ccc(Cl)cc21`, 4.1 (active).
With `O=S(=O)(Nc1cccc2nsnc12)c1ccccc1` the figure was 0.265; with `O=C(NC1(C(F)(F)F)N=C2SCCN2C1=O)c1ccccc1` (stereo not drawn), -0.628.
As to `Cc1ccc(NC(=O)C2CCCN(S(=O)(=O)c3cnc[nH]3)C2)cc1F` (stereo not drawn), the z-score is -0.00916.
With `COC(=O)c1ccccc1NC(=S)N(Cc1ccc2c(c1)OCO2)Cc1cc2cc(C)ccc2[nH]c1=O` the figure was 2.03; with `Cc1cc(OCc2nc(-c3cccs3)no2)cc(C)c1Cl`, 0.00195.
As for `S=c1[nH]nc(CSc2nc3ccccc3s2)n1C1CCCCC1`, the z-score was 14.9 (active).
With `Fc1ccccc1NC(=S)NN(Cc1ccccc1)c1ccccc1` the figure was 5.03 (active); with `CC(NC(=O)C1CCN(S(=O)(=O)c2cc([N+](=O)[O-])ccc2Cl)CC1)c1ccccc1` (stereo not drawn), -0.238.
The result for `CCN1CCN(c2cc(C)c3cc(NC(=O)c4ccc(Br)o4)ccc3n2)CC1` reads 3.44 (active); that for `O=C(COC(=O)c1ccc(Br)o1)Nc1cccc(S(=O)(=O)N2CCCCCC2)c1`, 0.698.
`Cc1cccc(C(C)(C)C)c1OCCCCN1CCCC1`: the z-score turned out to be 2.48.
With `O=C(CS(=O)CC(=O)N(c1ccccc1)C(C(=O)NC1CCCCC1)c1ccco1)Nc1ccc(F)cc1` (stereo not drawn) the figure was -0.245.
The result for `CN(C)c1ccc(C(=O)Nc2nc3c(s2)CCCC3)cc1` reads 0.874.
Turning to `NC(=O)c1c(NC(=O)CSc2nc3c(c(C(F)(F)F)n2)CCc2ccccc2-3)sc2c1CCCC2`, the z-score was -0.123.
With `COC(=O)C1CCCN1C(=O)c1cccs1` (stereo not drawn) the figure was 5.05 (active); with `Cc1csc(NC(=O)CSCC(=O)Nc2ccccc2)n1`, 0.462; with `Cc1cccc(NC(=O)C2CCCC2)c1`, 0.277.
The result for `CC(C)CC(=O)NC(=S)Nc1nc(-c2ccccc2)cs1` reads 0.855; that for `CCOC(=O)c1ccc(N2C(=O)C3ON(c4ccccc4)C(c4ccco4)C3C2=O)cc1` (stereo not drawn), -0.354; that for `O=C(NCc1cccnc1)c1cccc(Cl)c1`, 0.278.
The result for `C/C(=N\Nc1ccc([N+](=O)[O-])cc1[N+](=O)[O-])c1ccc(-n2nncc2C(C)(C)C)cc1` reads -2.37.
Take `COc1ccc(CN(Cc2nc3ccccc3c(=O)[nH]2)C(=O)NC2CCCCC2)cc1`: the z-score was -0.301.
With `C=CCN1CCN(C(c2ccc(Cl)cc2)c2nnnn2CCc2ccc(OC)c(OC)c2)CC1` (stereo not drawn) the figure was 2.29; with `CCCC(=O)Nc1ccc(C(=O)Nc2nc(CC(=O)OCC)cs2)cc1`, -0.437.
As to `O=C(O)CSCC(=O)Nc1ccccc1`, the z-score turned out to be 0.00603.
The result for `Clc1ccc(CNCCC2=CCCCC2)cc1` reads 2.27.
The result for `CCCOc1ccccc1Nc1nnc(C)c(=O)[nH]1` reads 0.409.
`Cc1cc(C)cc(OCC(=O)Nc2ccc3c(c2)C(=O)c2ccccc2C3=O)c1` came in with a z-score of -0.124.
With `O=C(Cc1ccc(Cl)cc1)Nc1ccc(N2CCN(C(=O)c3ccco3)CC2)cc1` the figure was 0.107; with `O=C(COc1ccccc1)Nc1nc(-c2cccs2)cs1`, 2.15; with `CCC1CCCCN1CC(=O)c1c(C)[nH]c2ccccc12` (stereo not drawn), -0.699.
With `Cc1onc(-c2ccccc2Cl)c1C(=O)NCc1ccccc1` the figure was 0.341.
The result for `COC(=O)C(CC(C)C)NC(=O)c1ccc(F)cc1` (stereo not drawn) reads -0.19; that for `CC1CCCCN1CCNC(=O)c1cc2c(=O)n(C)c3ccccc3c2n1C` (stereo not drawn), 1.88.
Take `COc1cc(O)oc1C=Nc1ccc(Cl)cc1`: the z-score was -0.289.
With `O=C(CSc1nc2ccccc2[nH]1)N=Nc1c(O)[nH]c2ccccc12` the figure was -0.572.
The result for `COc1ccc(N=c2oc3cc(O)ccc3cc2C(=O)NCC2CCCO2)c(OC)c1` (stereo not drawn) reads -0.403; that for `CCOc1ccccc1Oc1c(C)oc2c(CN3CCN(CCO)CC3)c(O)ccc2c1=O`, -0.395.
Regarding `O=C(CSc1nnc(-c2ccccc2)n1-c1ccccc1)N1c2ccccc2Sc2ccccc21`, the z-score came to -1.52.
`CN(Cc1ccccc1)C(=O)CN(C1CCCCC1)S(C)(=O)=O` had a z-score of 0.423.
With `Cc1ccc2cc(CN(Cc3cccs3)Cc3nnnn3CC3CCCO3)c(=O)[nH]c2c1` (stereo not drawn), the z-score was -0.0837.
With `O=c1c2ccccc2sc2ccc(Cl)cc12` the figure was -0.316; with `Clc1cccc(CSc2nnc(-c3ccccn3)n2Cc2ccco2)c1`, 3.12 (active).
The result for `ClCc1nnc(-c2ccccc2)o1` reads -0.143; that for `COC(=O)N/N=C/c1cc(C)n(-c2cccc3ccccc23)c1C`, 0.0823.
With `CSc1nc(-c2ccccc2)nc(N)c1C(C)=O` the figure was -0.0854; with `O=C(Nc1cccc(F)c1)C1CCCN1S(=O)(=O)c1cccc2cccnc12` (stereo not drawn), -0.182; with `COc1ccc(NC(=O)CCNC(=O)Cn2cnc3ccccc3c2=O)c(OC)c1`, -0.512.
For the compound `Cn1c(N2CCCC2)nc2c1c(=O)n(Cc1ccc(Cl)cc1)c(=O)n2C`, the z-score was 3.05 (active).
With `CCCn1c(-c2ccc(F)cc2)cnc1SCC(=O)O` the figure was -0.678; with `Cc1cccc(NC(=O)C2CCCN2S(=O)(=O)c2cccc3cccnc23)c1` (stereo not drawn), 0.22; with `Cn1c(=O)c2c(ncn2CC(=O)N/N=C/c2ccc(Br)s2)n(C)c1=O`, 2.47.
Turning to `Cc1cccc(OCC(=O)Nc2nc3ccc([N+](=O)[O-])cc3s2)c1`, the z-score is 2.05.
With `Cc1ccnc(N(C(=O)c2cccs2)C(=O)c2cccs2)c1` the figure was -0.0449; with `O=C(NCc1cccnc1)c1ccccc1[N+](=O)[O-]`, -0.0931; with `C=CCn1c(SCc2ccccc2)nc(O)cc1=O`, 2.19.
With `COC(=O)c1ccc(NC(=S)Nc2ccccc2)cc1` the figure was 0.0759.
The result for `Cc1nn(CC(=O)OCC(=O)Nc2ccccc2[N+](=O)[O-])c(C)c1[N+](=O)[O-]` reads 0.113; that for `CCCC(=O)Nc1ccccc1-c1nnn(CC(=O)Nc2ccc(OCC)cc2)n1`, -0.817; that for `Cc1ccc(C)c(NC(=S)N2CCC(c3nc4ccccc4s3)CC2)c1`, 0.656.
As for `O=C(COc1ccc2c(c1)CCC2)N1CCN(c2cccc(C(F)(F)F)c2)CC1`, the z-score was found to be -0.0515.
The result for `O=C1CC(c2ccccc2)CN1S(=O)(=O)c1ccccc1` (stereo not drawn) reads 0.00794; that for `CC(C)C1Oc2ccccc2N(CC(=O)NCCCN2C(C)CCCC2C)C1=O` (stereo not drawn), 0.132.
`CN(CC(=O)Nc1ccncc1)S(=O)(=O)c1ccc(Br)cc1` returned a z-score of -0.284.
On to `O=C1CCC2CCCCC2(O)O1` (stereo not drawn), for which the z-score was -0.0285.
For `Cc1cc(C)n(-c2nc(NCC3CCCO3)c3c4c(sc3n2)COC(C)(C)C4)n1` (stereo not drawn), the z-score was -2.
With `CN(C)CCNC(=O)C1CCCNC1=O` (stereo not drawn) the figure was 0.0264; with `Cc1nc2ccccc2n1CC(O)Cn1c2ccccc2c2ccccc21` (stereo not drawn), 0.752.
The result for `CCOC(=O)CC1=CSC2=NS(=O)(=O)CCN12` reads -0.784.
With `CC1CCN(CCCNC(=O)c2ccc3c(=O)n(CCc4ccccc4)c(=O)[nH]c3c2)CC1` the figure was 4.09 (active).
